HPGD block = qHTS Assay for Inhibitors of HPGD (15-Hydroxyprostaglandin Dehydrogenase); 15-hydroxyprostaglandin dehydrogenase [NAD(+)] (Homo sapiens), P15428; purified HPGD, NADH fluorescence kinetic, PGE2 substrate; Potency, µM, for the others: at the highest dose activity change, negative = inhibition, usual class: inhibitors; 150,000 tested, 4.3% active; active = well fitted inhibition curve with a large enough effect, not every such curve was filed as active; inconclusive = small, poorly fitted or top-dose-only effect, or another doubt; inactive = no such curve, though single readings can be large or run the other way; note: potency is the fitted concentration of half-maximal effect
Target sequence (P15428 whole entry, looked up): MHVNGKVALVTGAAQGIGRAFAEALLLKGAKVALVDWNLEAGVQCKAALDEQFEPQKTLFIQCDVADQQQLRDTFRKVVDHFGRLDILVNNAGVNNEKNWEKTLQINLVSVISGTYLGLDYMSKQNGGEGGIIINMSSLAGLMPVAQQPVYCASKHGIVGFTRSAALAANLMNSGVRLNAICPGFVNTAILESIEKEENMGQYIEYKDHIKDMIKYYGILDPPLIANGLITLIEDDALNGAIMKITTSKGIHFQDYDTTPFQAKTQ
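20 nM HPGD preincubated 15 min at room temperature with compound in 50 mM Tris-HCl pH 8, 0.01% Tween 20. Started with 1 mM NAD+ and 30 uM prostaglandin E2; NADH fluorescence (360/450 nm) read 5 times over 30-s intervals, last minus first.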
aGal spleen mod = qHTS Assay for Inhibitors and Activators of Human alpha-Galactosidase From Spleen Homogenate. Alpha-galactosidase A (Homo sapiens), P06280. AID 2107, 2009. human spleen homogenate, 4MU-alpha-Gal fluorescence, 40 min. Potency, µM (titrated, usually from 80 µM), for the others: top-dose activity change, negative = inhibition, most hits filed as inhibitors. 240,000 tested, 0.008% active;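 note: potency is the fitted concentration of half-maximal effect; 0% = enzyme with vehicle and -100% = no enzyme basal signal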
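Human spleen homogenate (1 ug) as enzyme source, 4-methylumbelliferyl-alpha-D-galactopyranoside 1 mM final, citrate/phosphate pH 5.0 with 0.01% Tween-20. Compounds 40 min at 37C, NaOH/glycine stop; fluorescence Ex 365/Em 440, Hill-fit AC50.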
PNC assembly inh = High Content Assay for Compounds that inhibit the Assembly of the Perinucleolar Compartment; PC3M PTB-GFP, PNC prevalence imaging, 16 h; stronger effect = lower value; activity change (PNC), negative = inhibition, % at 10 µM; 140,000 tested, 3.1% active;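 active = readout at or below -70, meaning at least 70% loss of cells showing the perinucleolar compartment, a nuclear body marking cancer cells; inconclusive = readout between -30 and a set limit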;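 note: plate controls were DMSO wells for no effect and camptothecin positive control wells for full effect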
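Compounds are pinned in duplicate onto adhered PC3M cells stably expressing GFP-tagged PTB and incubated 16 h at 37 C. Cells are then fixed, nuclei stained with Hoechst, and PNC-positive cells counted.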
ALDH1A1 block = qHTS Assay for Inhibitors of Aldehyde Dehydrogenase 1 (ALDH1A1); Purified ALDH1A1, NADH fluorescence, propionaldehyde substrate; Potency, µM (titrated, usually from 75.3 µM), for inactives: at the top dose activity, negative = inhibition, most hits filed as inhibitors; AID 1030, 2008; Aldehyde dehydrogenase 1A1 (Homo sapiens), P00352; 220,000 tested, 7.3% active; active = well fitted inhibition curve with a large enough effect, not every such curve was filed as active; inconclusive = small, poorly fitted or top-dose-only effect, or another doubt; inactive = no such curve, though single readings can be large or run the other way;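 note: potency is the fitted concentration of half-maximal effect; plate controls were no enzyme wells and a reference inhibitor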
12-hLO inh = qHTS Assay for Inhibitors of 12-hLO (12-human lipoxygenase) | purified 12-hLO, xylenol orange hydroperoxide absorbance | Potency, µM (top dose mostly 57.1 µM), without a hit: at the highest dose activity change, negative = inhibition, hits mostly inhibitors | 150,000 tested, 0.12% active | AID 1452, 2008; note: potency is the fitted concentration of half-maximal effect; nearly all actives have a fitted effect of over 55% in size
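Purified human 12hLO (150 nM final) was preincubated with compounds for 15 min at room temperature in 25 mM Hepes pH 7.0, 0.01% Triton X-100, then reacted with 40 uM arachidonic acid for 30 min. Hydroperoxide was detected with ferrous iron/xylenol orange.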
GLA inh pH 4.5 = qHTS Assay for Inhibitors of Human alpha-Galactosidase at pH 4.5 | Alpha-galactosidase A (Homo sapiens), P06280 | 230,000 tested, under 10 active | purified enzyme, 4-MU-alpha-Gal fluorescence, pH 4.5 | AID 1467, 2008 | activity change, negative = inhibition, % at 105 µM;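 note: 0% = full activity with enzyme and -100% = basal without enzyme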
Target sequence (P06280 whole entry, looked up): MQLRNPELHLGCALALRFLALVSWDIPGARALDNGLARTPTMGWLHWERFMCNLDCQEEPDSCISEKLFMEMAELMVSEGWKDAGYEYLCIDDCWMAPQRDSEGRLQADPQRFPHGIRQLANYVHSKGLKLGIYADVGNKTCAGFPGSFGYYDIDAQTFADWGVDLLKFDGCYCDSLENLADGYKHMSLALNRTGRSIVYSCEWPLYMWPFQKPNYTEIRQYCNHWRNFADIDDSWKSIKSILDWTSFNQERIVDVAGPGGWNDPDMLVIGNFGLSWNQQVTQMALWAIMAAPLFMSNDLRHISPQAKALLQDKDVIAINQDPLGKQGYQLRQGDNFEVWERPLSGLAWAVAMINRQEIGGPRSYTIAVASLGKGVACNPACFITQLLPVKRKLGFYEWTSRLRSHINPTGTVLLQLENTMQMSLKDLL
* hit, by the source's call; ? = inconclusive; · = no result shown; [ ] = dose if it differs, or a comment. The list is not random: actives were taken first. Their share in the collection is about 10%. Unless noted, calls come from the whole dose curve; as a rule, active = well fitted curve in the direction sought with a large enough effect; inconclusive = small, poorly fitted or top-dose-only effect, or another doubt; inactive = no such curve, though single readings can be large; an effect the other way counts as inactive or inconclusive. Unless noted, % is set by controls: 0 for no effect and ±100 for the full control effect.

SMILES	HPGD block	aGal spleen mod	PNC assembly inh	ALDH1A1 block	12-hLO inh	GLA inh pH 4.5
Cc1ccc(Cn2nnc3c(=O)[nH]c(C4CCN(C(=O)c5cccs5)CC4)nc32)cc1	14µM*	-19%	42	-10%	-17%	0
Cn1nc(-c2ccc(C(=O)Nc3cccc(Cl)c3)cc2)c2ccccc2c1=O	-8%	-6%	25	2%	6%	-4
C=CCn1c(O)c(N=NC(=O)OC(C)(C)C)c2ccccc21	?	0%	-100*	?	-1%	-4
COC(=O)NC1C=CCCC1C(C)=O (stereo not given)	-4%	5%	·	-3%	1%	0
CCOC(=O)C1CCN(Cc2cccc(OC)c2)CC1	-15%	0%	3	32µM*	3%	1
C/C=C/c1ccc(OCCCCOc2c(OC)cccc2OC)c(OC)c1	?	10%	43	-8%	10%	2
COc1ccccc1N=Nc1nc(-c2ccccc2)c(-c2ccccc2)[nH]1	-11%	-1%	-18	22µM*	-2%	-9
COc1ccc(CN(C(=S)Nc2ccccc2)C2CC(=O)N(c3ccc(Cl)cc3)C2=O)cc1 (stereo not given)	-12%	1%	26	7.1µM*	-13%	-4
CC(=O)[C@H]1CC[C@H]2[C@@H]3C=CC4=CC(=O)CC[C@@]4(C)[C@H]3CC[C@]12C	-7%	-5%[29.1 µM]	·	?	-1%[25.6 µM]	2
C/C(=N\NC(=O)c1cccc(N/N=C(\C)c2ccc([N+](=O)[O-])cc2)c1)c1ccc([N+](=O)[O-])cc1	·	0%	·	·	·	2
O=C(CNc1ccc2c(c1)OCO2)N/N=C\c1cn(Cc2ccc(F)cc2)c2ccccc12	-18%	-2%	-16	2µM*	0%	-4
Cc1c(-c2ccc(Br)cc2)nc2ccccn12	·	0%	-20	-14%	4%	0
Cc1cccc(NC2=NCC(=O)N2Cc2ccccc2)c1	-10%	12%	39	25µM*	2%	-5
CN(c1ccc(C(=O)Nc2nccs2)cc1)S(=O)(=O)c1ccccc1	8.9µM*	0%	-17	17%	-6%	-7
O=c1c(-c2cccc(Cl)c2)nc2cncnc2n1Cc1ccc(F)cc1	-7%	-7%	·	14%	0%	·
CCNc1ncc2nc(-c3cc(F)cc(F)c3)c(=O)n(CCOC)c2n1	·	-8%	·	?	·	·
CCCCc1ccc(-c2nc(-c3ccncc3)no2)cc1	-12%	4%	30	6.3µM*	2%	0
C/C(=N\NC(=O)c1ccc([N+](=O)[O-])cc1)c1cc2ccccc2oc1=O	?	3%	-24	0%	-14%	-2
CCOC(=O)C1CCCN(C(=O)c2cc3nc(-c4cccc(OC)c4)cc(C(F)(F)F)n3n2)C1 (stereo not given)	16µM*	-2%	-80*	?	-22%	-17
O=C(Oc1cncc(Cl)c1)c1ccco1	-2%	-1%	-81*	5%	-7%	4
COc1cc(OC)c(-c2c3cc(O)c(=O)cc-3oc3cc(O)c(O)cc23)cc1OC	16µM*	-3%	-27	10µM*	-21%	-6
O=C(NNc1ccccc1C(F)(F)F)c1sccc1Br	·	-2%	·	?	·	-8
O=C(NNC(=S)Nc1ccc(F)cc1)C1CC1c1ccc(Cl)cc1 (stereo not given)	16µM*	12%	-18	1%	-13%	6
CCOC(=O)c1c(-c2ccccc2Cl)csc1NC(=O)CSc1nc(C)cc(=O)[nH]1	14µM*	3%	41	8%	-2%	-7
Cc1ccc(S(=O)(=O)N2CCCC2C(=O)OCc2ccccc2)cc1 (stereo not given)	-11%	-2%	-24	9%	1%	5
SMILES	HPGD block	aGal spleen mod	PNC assembly inh	ALDH1A1 block	12-hLO inh	GLA inh pH 4.5
CN(C)S(=O)(=O)c1cccc(C(=O)N(Cc2ccc(F)cc2)Cc2ccco2)c1	-6%	2%	-24	25µM*	-11%	1
CCOc1cc(/C=C2\SC(=N)N(c3nonc3N)C2=O)ccc1OCCN1CCOCC1	·	12%	·	6%	·	-10
CC(=O)Nn1cc2c(c1-c1ccccc1)c(=O)n(C)c(=O)n2C	?	-1%	-138*	?	-3%	3
CCN1CCN(C(=O)c2ccc(CN(c3ccccc3)S(=O)(=O)c3ccccc3)cc2)CC1	14µM*	7%	?	-6%	-2%	1
Cc1nn(-c2ccccc2)c2sc(C(=O)N3CCc4ccccc4C3)cc12	?	-9%	-9	?	-12%	0
Cn1cccc1/C=N/NC(=O)c1cccnc1	-9%	7%	?	-12%	3%	6
CC(=O)NCC(=O)OCC(=O)Nc1ccc(C(C)=O)cc1	?	1%	19	22µM*	3%	0
COc1ccc2c(=O)c3c(=O)n(Cc4ccco4)c(-c4ccco4)nc3oc2c1	22µM*	-17%	10	?	-13%	3
COC(=O)c1cccc(-n2nnnc2SCC(=O)Nc2nc3c(s2)CCCC3)c1	20µM*	-6%	26	?	-8%	0
CCCCONc1ncnc2nonc12	-21%	1%	?	11%	1%	-6
COc1cc(/C=C(\C#N)C(=O)c2ccc(O)c(O)c2)cc(I)c1O	18µM*	-5%	·	?	?	-10
CCCOc1ccc(N2C(=O)CC(N3CCC(c4nc5ccccc5o4)CC3)C2=O)cc1 (stereo not given)	·	8%	·	-3%	·	0
CCSc1nnc(NC(=O)c2cccc(S(=O)(=O)N(C)c3ccc(C)cc3)c2)s1	-28%	-3%	33	2%	1%	-3
O=C(Oc1cccc(N2C(=O)CCC2=O)c1)c1ccccc1	-15%	-6%	-5	-2%	2%	-7
O=Cc1ccc(OC2C=CC(c3ccccc3)OC2CO)cc1 (stereo not given)	·	-18%[17.5 µM]	·	?	·	·
Cc1cc2n(n1)SC(Nc1cc(Cl)ccc1Cl)N2 (stereo not given)	-19%	-2%	-100*	3.5µM*	?	-9
COc1ccc(Cl)cc1NC(=O)CN1CCCCCC1	·	3%	·	18µM*	·	-11
CCCCCCCCOc1c(OC)cc(/C=C/C(=O)N2CCN(c3ccc(C)c(C)c3)CC2)cc1OC	·	-17%	·	·	·	·
CCOC(=O)COc1ccc2ccccc2c1/C=C/[N+](=O)[O-]	3.5µM*	0%	-10	13µM*	1%	3
CCOc1nnc(C)c2c(C)n(-c3cccc(OC)c3)nc12	-7%	11%	-106*	4%	1%	3
CCOC(=O)C1CSc2[nH]c(=O)sc2C1c1ccccc1 (stereo not given)	-7%	-5%	5	28µM*	-1%	-3
CCn1c(NC(=O)c2ccc(C)cc2)c2ccccc2nc1=O	1%	12%	-90*	3%	6%	7
